Screening data: PubChem, National Center for Advancing Translational Sciences (NCATS)
This is a sample that favours compounds with a hit; in the whole collection about 10% have one here.
GLS inh = blocks human kidney-isoform glutaminase activity | GLS enzymatic activity, qHTS titration | Potency, µM (top dose mostly 45.5 µM), inactives show at the top dose activity change, negative = inhibition, most hits filed as inhibitors | actives 0.21% (n = 410,000) | AID 624170; further: on the % scale 0 is the no-effect control and ±100 the full control effect
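Assay buffer: 45 mM KH2PO4 pH 8.2, 0.02% Tween-20. hKGA acts on L-glutamine (1 mM solution added); product glutamate is reported by an oxidase/peroxidase Amplex Red coupling, with fluorescence taken at baseline and 30 min.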
BAZ2B block = BAZ2B (human) inhibition; Q9UIF8; AlphaScreen BAZ2B-H3K14Ac peptide displacement; Potency, µM (doses to about 114 µM), for the others: top-dose activity change, negative = inhibition, usual class: inhibitors; actives 4.4% (n = 360,000); further: on the % scale 0 is the no-effect control and ±100 the full control effect; nearly all actives have a fitted effect of over 60% in size
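Protein-peptide AlphaScreen: BAZ2B 50 nM, b-H3K14Ac 50 nM, 1x PBS pH 7.4 + 0.01% Tween-20. Preincubation 30 min RT; cpd 30 min RT (top 110 uM); beads 20 min RT, light-protected.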
G9a inh = G9a (human) methyltransferase inhibition; Q96KQ7; G9a H3K9 monomethylation, AlphaScreen, 2 h; Potency, µM (series often up to 102 µM), inactives show top-dose activity, negative = inhibition, most hits filed as inhibitors; actives 8.8% (n = 350,000); further: on the % scale 0 is the no-effect control and ±100 the full control effect; nearly all actives have a fitted effect of over 75% in size
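Readings reflect AlphaScreen signal from monomethyl-H3K9 antibody detection. HMT at 20 nM; substrate b-H3K9 500 nM; cofactor SAM 20 uM; 2 h RT reaction; compounds tested as titrations in qHTS with 15 min preincubation.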
L3MBTL1 inh = L3MBTL1 (human) inhibition. Q9Y468. AlphaScreen L3MBTL1–H3K9me1 peptide binding. Potency, µM (titrated, usually from 57.1 µM), without a hit: at the highest dose activity, negative = inhibition, hits mostly inhibitors. actives 0.66% (n = 230,000). AID 485360; further: on the % scale 0 is the no-effect control and ±100 the full control effect; nearly all actives have a fitted effect of over 60% in size
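AlphaScreen proximity signal between nickel-chelate acceptor and streptavidin donor beads (final 10 ug/mL) reports binding of 50 nM L3MBTL1 to 75 nM biotin-H3 K9me1 peptide; complex incubated with compounds 30 min at room temperature; cefsulodin titration as control.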
JMJD2A Tudor = blocks the human JMJD2A Tudor domain; O75164; AlphaScreen JMJD2A-Tudor / H3K4me3 peptide binding; Potency, µM (doses to about 114 µM), without a hit: top-dose activity change, negative = inhibition, most hits filed as inhibitors; actives 4.4% (n = 390,000); AID 504339; further: on the % scale 0 is the no-effect control and ±100 the full control effect; nearly all actives have a fitted effect of over 50% in size
HP1b chromo inh = blocks HP1-beta chromodomain binding to methylated histone tails; Potency, µM (highest dose often 114 µM), for inactives: top-dose activity change, negative = inhibition, usual class: inhibitors; AlphaScreen HP1-beta / biotin-H3K9me3 peptide binding; AID 540317; actives 0.56% (n = 390,000); P83916; further: nearly all actives have a fitted effect of over 70% in size
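HP1-beta protein (50 nM final) preincubated 30 min at room temperature with biotinylated H3(1-18)K9me3 peptide (50 nM) in PBS pH 7.4, 0.01% Tween-20, then compound added for 30 min. AlphaScreen streptavidin donor/nickel chelate acceptor beads (10 ug/mL final), 30 min dark, luminescence read.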
Active calls of the source: *; ? = inconclusive; . = no result shown; [ ] = dose if it differs, or a comment. The call rests on the fitted dose curve; in most records, active means well fitted curve in the direction sought with a large enough effect; inconclusive means small, poorly fitted or top-dose-only effect, or another doubt; inactive means no such curve, though single readings can be large; an effect the other way counts as inactive or inconclusive. Potency means the concentration at half of the fitted maximal effect.

SMILES | GLS inh | BAZ2B block | G9a inh | L3MBTL1 inh | JMJD2A Tudor | HP1b chromo inh
CN(C)S(=O)(=O)c1ccc(C(=O)NCC2CC2(Cl)Cl)cc1 (stereo not given) | -8% | 12% | 2%[59 µM] | . | 13µM* | -7%
O=C(c1ccc(Br)s1)N(Cc1cccnc1)c1nc2ccc(F)cc2s1 | 5% | -3% | ? | . | -11% | 13%
CCCC(=O)NC(c1ccc2c(c1)OCO2)c1cc(Cl)c2cccnc2c1O (stereo not given) | -4% | 5% | 29%[59 µM] | 9% | -13% | 36%
O=C(Nc1nc2ccccc2n1CCOc1ccccc1)c1ccco1 | 1% | ? | 64%[59 µM] | -10% | -7% | 42%
COc1ccc(C2C=C(c3cccs3)Nc3nc(CCCO)nn32)cc1 (stereo not given) | . | ? | 40µM* | -6% | . | .
N#Cc1c(NCCN)nc(NCc2ccccc2)c2c1CCN(Cc1ccccc1)C2 | 2% | ? | 45µM* | -7% | ? | -15%
O=C(Cc1ccc(S(=O)(=O)N2CCCC2)s1)Nc1cccc([N+](=O)[O-])c1 | -1% | . | . | -4% | ? | 19%
COc1cc(/C=C/c2nc(C#N)c(N3CCN(C)CC3)o2)cc(OC)c1OC | 1% | -3% | 5%[59 µM] | . | -8% | 38%
COc1ccc(CCCc2nnc(SCC(=O)Nc3ccc(Cl)cc3)o2)cc1 | -2% | -7% | -34%[59 µM] | . | ? | 22%
Cc1c(O)nc(SCC(=O)Nc2cccc(C(F)(F)F)c2)n(-c2ccccc2)c1=O | 11% | -30% | 45µM* | . | -23% | -3%
CSc1ncc(Cl)c(C(=O)N(Cc2ccc(C(C)C)cc2)C2CCS(=O)(=O)C2)n1 (stereo not given) | 15% | -10% | -24%[59 µM] | . | -26% | 15%
O=C1NCN(c2ccccc2)C12CCN(CCCC(c1ccc(F)cc1)c1ccc(F)cc1)CC2 | 20% | ? | 10µM* | ? | 40µM* | -31%
Cc1ccc(NC(=O)c2ccccc2-c2ccccc2C(=O)O)cc1C | -7% | ? | ? | 8% | -6% | 46%
Cc1cccc(N=Cc2cc3c(cc2[N+](=O)[O-])OCO3)c1 | 18% | ? | -5%[0.501 µM] | -1% | -26% | ?
C=CCSC(=C(C#N)C#N)c1cc2c([nH]1)CCCC2 | 6% | 50µM* | -48%[12.7 µM] | . | 50µM* | ?
CSCC(=O)N1CCC(n2nccc2NC(=O)c2ccc3c(c2)OCO3)CC1 | 0% | 1% | 45µM* | . | ? | 8%
CN(C)c1ccc(N=C/C=C2\N(C)c3ccccc3C2(C)C)cc1 | 60% | 35µM* | 40µM* | ? | -8%[11.4 µM] | 50µM*
O=C(NCCN1CCOCC1)c1ccc(NS(=O)(=O)c2cccc([N+](=O)[O-])c2)cc1 | 12% | 14% | 50µM* | 3% | -2% | 14%
COc1ccc2[nH]cc(CCNc3cc(-c4ccccc4OC)ncn3)c2c1 | . | . | -8%[0.501 µM] | . | . | .
CCCn1c(N)c(C(=O)CN(C)CC(=O)Nc2cc(C)ccc2C)c(=O)[nH]c1=O | 5% | -5% | 50µM* | 2% | -4% | 25%
CN(NC(=O)/C=C/C(=O)O)c1ncc(C(F)(F)F)cc1Cl | 8% | ? | 6.3µM* | -19% | -16% | 38%
Cc1cc(OCC(O)CN2CCOCC2)cc(C)c1Cl (stereo not given) | 6% | 7% | 19%[0.501 µM] | -6%[2.29 µM] | -17% | 18%
Cc1ccc(-n2nc3c(N4CCC(C(=O)NCCC(C)C)CC4)nnc(C)c3c2C)cc1 | -9% | -10% | -39%[59 µM] | . | -18% | 31%
O=C(Cn1ncc2c1-c1ccccc1OC2)N1CCN(Cc2ccc3c(c2)OCO3)CC1 | 1% | -2% | 16µM* | . | -24% | 12%
CCOc1ccc(NS(=O)(=O)c2ccc3c(c2)NC(=O)CCS3)cc1 | 1% | -1% | 3%[59 µM] | . | -8% | 12%
SMILES | GLS inh | BAZ2B block | G9a inh | L3MBTL1 inh | JMJD2A Tudor | HP1b chromo inh
C/C(=N\Nc1nc2ccccc2[nH]1)c1ccc2c(c1)OCCO2 | -13% | 32µM* | ? | . | 50µM* | ?
Cc1ccc(NC(=O)CSc2nnc(Cc3cccn3C)n2-c2ccc(F)cc2)c(C)c1 | 4% | ? | 28µM* | . | -14% | 31%
CCOC(=O)c1cc(-c2ccc(OC)cc2)n(CCC(=O)Nc2ccc(OC)cc2OC)c1C | -3% | -33% | ? | . | ? | -12%
Cc1cc(=O)n(C)c(=O)n1CCCCCN1CCCC1 | 8% | 50µM* | ? | 28µM* | 2.5µM* | ?
CC(C)Nc1nc(NC(N)=S)nc(NC(C)(C)C)n1 | 1% | -12% | 8.9µM* | -11% | -14% | 6%
OCCn1nc2c3ccccc3nc-2n(-c2ccccc2)c1=S | -4% | -11% | 25µM* | 3% | -16% | -24%
COc1cccc(-c2nc(CS(=O)CC(=O)NCc3ccc4c(c3)OCO4)c(C)o2)c1 (stereo not given) | 6% | -29% | 50µM* | . | -24% | 15%
CCOc1ccccc1CNC(=O)Cn1nc(N2CCN(c3ccccc3)CC2)ccc1=O | 23% | ? | ? | . | -13% | 24%
COCCN(CC(=O)NC1CCCCC1)C(=O)/C=C/C(=O)c1ccc(OC)cc1O | -22% | -2% | . | 6% | -22%[57.1 µM] | -36%
C=CCn1c(SCC(=O)c2ccccc2)nnc1-c1ccc2c(c1)OCO2 | -1% | ? | 20µM* | . | 35µM* | -19%
C/C(=N\NC(=O)c1ccc(Cl)c(Cl)c1)c1ccc(Br)s1 | 0% | 12% | 27%[59 µM] | 4% | -5% | 33%
CN(C)CCNC(=O)c1coc(=O)c(Br)c1 | 1% | ? | 16µM* | 0% | ? | 12%
CCCCCNC(=O)c1ccc2c(=O)n(CCCN3CCCC3=O)c(=S)[nH]c2c1 | -17% | -12% | 6.3µM* | . | -6% | 29%
CCOC(=O)c1cccc(NC(=O)c2cc3c(=O)n(Cc4ccccc4)ccc3nc2C)c1 | 3% | -2% | 4%[59 µM] | . | -17% | 57%
